This is a sample that favours compounds with a hit; in the whole collection about 17% have one here.
TGFb inhibitor: qHTS for Inhibitors of TGF-b; HepG2 CAGA-GFP TGF-b/SMAD3 reporter, GFP fluorescence, 18 h; TGF-beta stimulated, 500 pg/mL final; Potency, µM (top dose mostly 46.1 µM), without a hit: at the highest dose activity, negative = inhibition, usual class: inhibitors; actives 1.2% (n = 410,000); AID 588855, 2011; further: on the % scale 0 is the no-effect control and ±100 the full control effect; nearly all actives have a fitted effect of over 65% in size
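HEPG2 CAGA-GFP cells (1000/well, DMEM with 1% FBS) were pre-incubated 2 h at 37 degrees C, given compound by pin tool, then stimulated with TGF-beta at 500 pg/mL final for 18 h before per-cell GFP fluorescence imaging.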
HT1080NT lethal: qHTS for induction of synthetic lethality in tumor cells producing 2HG: qHTS for the HT-1080-NT fibrosarcoma cell line; HT-1080-NT fibrosarcoma viability, CellTiter-Glo ATP luminescence, 48 h; Potency, µM (doses to about 46.1 µM), for inactives: at the top dose activity, negative = less viability, most hits filed as cytotoxic; actives 1.6% (n = 360,000); AID 686970, 2013;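 further: NT is the 2HG producing partner of a matched IDH1 knockdown line; 0% = DMSO-treated cells and -100% = media-only wells without cells; nearly all actives have a fitted effect of over 55% in size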
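HT-1080-NT; 750 cells/well; 5% FBS RPMI; 48 h compound, 37 degrees C; CellTiter-Glo luminescence; curve fitting and curve-class assignment.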
DT40 TDP1 no CPT: qHTS for Inhibitors of human tyrosyl-DNA phosphodiesterase 1 (TDP1): qHTS in cells in absence of CPT; actives 15% (n = 420,000); Potency, µM (top dose mostly 46.2 µM), without a hit: at the highest dose activity change, negative = growth inhibition, hits mostly inhibitors; DT40 Tdp1-/- hTDP1 cells, no CPT, ATP luminescence, 48 h; further: on the % scale 0 is the no-effect control and ±100 the full control effect; nearly all actives have a fitted effect of over 55% in size
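No-CPT arm: Tdp1-/-;hTDP1 DT40 cells (400/well) plus compounds, incubated ≥48 hr at 37 °C. Readout CellTiter-Glo luminescence.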
HT1080 IDH1KD tx: qHTS for induction of synthetic lethality in tumor cells producing 2HG: qHTS for the HT-1080-IDH1KD cell line | AID 686971, 2013 | actives 2% (n = 360,000) | Potency, µM (titrated, usually from 46.1 µM), inactives show top-dose activity, negative = toxicity, hits mostly cytotoxic | HT-1080 IDH1 knockdown viability, ATP luminescence, 48 h;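 further: 0% = DMSO wells and -100% = cell-free medium wells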
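IDH1KD HT-1080 cells, 750/well, RPMI + 5% FBS; compound pinned after 2 h settling; 48 h, 37 °C; CellTiter-Glo luminescence; % activity normalised to DMSO and no-cell wells; curves fitted, classed by r2 and efficacy.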
HepG2 tox-1: qHTS for Inhibitors of TGF-b: Cytotox Counterscreen. HepG2 CAGA-GFP viability, ATP luminescence, 18 h. Potency, µM (highest dose often 46.1 µM), for inactives: top-dose activity change, negative = cytotoxicity, usual class: cytotoxic. actives 0.76% (n = 410,000)
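CellTiter-Glo luminescence gave cytotoxicity after 18 hours at 37 degrees C. The cells were HepG2 CAGA-GFP in 1% FBS DMEM, stimulated with 500 pg/mL TGF-beta after compound addition. %Activity was normalised to no-cell wells (complete cell-killing) and DMSO (no toxicity), and curves were fitted and classified.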
DT40 TDP1 CPT: qHTS for Inhibitors of human tyrosyl-DNA phosphodiesterase 1 (TDP1): qHTS in cells in presence of CPT; chicken DT40 Tdp1-/-;hTDP1 cells + 20 nM CPT, ATP luminescence, 48 h; Potency, µM (doses to about 46.2 µM), without a hit: at the highest dose activity change, negative = growth inhibition, usual class: inhibitors; actives 12% (n = 420,000); AID 686979, 2013; further: on the % scale 0 is the no-effect control and ±100 the full control effect; nearly all actives have a fitted effect of over 55% in size
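Cell growth measured by CellTiter-Glo luminescence after a minimum 48 h, 37 C compound exposure with 20 nM CPT in Tdp1-knockout DT40 cells stably expressing hTDP1, seeded 400/well; qHTS titration format.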
TGFb confirm: qHTS for Inhibitors of TGF-b: Confirmation of Cherry Picks; shares compounds with TGFb inhibitor; HepG2 CAGA-GFP TGF-b reporter, GFP fluorescence, 18 h; cells stimulated with TGF-beta, 500 pg/mL; Potency, µM (titrated, usually from 46.1 µM), without a hit: at the top dose activity, negative = inhibition, usual class: inhibitors; actives 63% (n = 1,600); further: on the % scale 0 is the no-effect control and ±100 the full control effect; nearly all actives have a fitted effect of over 65% in size
HepG2 tox-2: qHTS for Inhibitors of TGF-b: Cytotox Counterscreen for Cherry Picks. shares compounds with TGFb inhibitor. HepG2 CAGA-GFP viability, ATP luminescence, 18 h; cells stimulated with TGF-beta, 500 pg/mL. Potency, µM (top dose mostly 46.1 µM), for the others: at the top dose activity, negative = cytotoxicity, hits mostly inhibitors. actives 27% (n = 1,600). AID 720535, 2013; further: on the % scale 0 is the no-effect control and ±100 the full control effect; nearly all actives have a fitted effect of over 70% in size
TGFb CCL64 inh: qHTS for Inhibitors of TGF-b: CCL64 Cells Orthogonal Assay for Cherry Picks | shares compounds with TGFb inhibitor | CCL64 CAGA-GFP reporter, TGF-b stimulated, GFP fluorescence, 18 h | Potency, µM (top dose mostly 46.1 µM), inactives show top-dose activity, negative = inhibition, usual class: inhibitors | actives 41% (n = 1,600); further: nearly all actives have a fitted effect of over 65% in size
TGFb COP inh: qHTS for Inhibitors of TGF-b: Hit Validation in HepG2 Cells using COP promoter | shares compounds with TGFb inhibitor | Potency, µM (top dose mostly 46.1 µM), for the others: at the highest dose activity, negative = inhibition, most hits filed as inhibitors | HepG2 COP-GFP TGF-b reporter, GFP fluorescence, 18 h; cells stimulated by added recombinant TGF-beta | AID 720537, 2013 | actives 3% (n = 1,600); further: nearly all actives have a fitted effect of over 70% in size
Starred values were filed as active, the others as inactive; ? = inconclusive; nt = no result given. The call rests on the fitted dose curve; in most records, active means well fitted curve in the direction sought with a large enough effect; inconclusive means small, poorly fitted or top-dose-only effect, or another doubt; inactive means no such curve, though single readings can be large; an effect the other way counts as inactive or inconclusive. Potency means the concentration at half of the fitted maximal effect.

SMILES | TGFb inhibitor | HT1080NT lethal | DT40 TDP1 no CPT | HT1080 IDH1KD tx | HepG2 tox-1 | DT40 TDP1 CPT | TGFb confirm | HepG2 tox-2 | TGFb CCL64 inh | TGFb COP inh
CC1CC(C)C(=O)C(C(CC2CC(=O)NC(=O)C2)OC(=O)CC(=O)c2ccccc2)C1 (stereo unspecified) | 2.2µM* | ? | 0.41µM* | ? | -9% | 0.37µM* | 0.41µM* | ? | 2.6µM* | 24%
CCC1CCc2c(sc(NC(=O)C3c4ccccc4Oc4ccccc43)c2C#N)C1 (stereo unspecified) | 0% | nt | ? | nt | -20% | ? | nt | nt | nt | nt
O=S(=O)(Nc1cc(Sc2ncn[nH]2)c(O)c2ccccc12)c1ccccc1 | 2.5µM* | 2.3µM* | 2.1µM* | 4.6µM* | 3.5µM* | 1.2µM* | 7.3µM* | ? | 5.8µM* | ?
Cc1ccccc1N=C1NC(=O)/C(=C/c2cccn2-c2cccc(C(=O)O)c2)S1 | -4% | 9% | 3% | 11% | 3% | 8% | nt | nt | nt | nt
COc1ccc(S(=O)(=O)N2CCOCC2)cc1NC(=O)CSc1nnc(N)s1 | ? | -2% | -16% | 5% | 5% | 2% | -12% | 3% | 3% | 5%
Cc1ccc2c(c1)nnn2C1CCN(CC(=O)Nc2ccccc2N2CCOCC2)CC1 | 10µM* | ? | 23µM* | ? | -48% | 18µM* | ? | ? | ? | 10%
O=c1c2c(c(-c3ccccc3)nn1Cc1ccccc1)CCCC2 | 1% | 8% | -18% | 6% | -14% | -28% | nt | nt | nt | nt
CCOC(=O)c1csc(-c2ccc(OC)c(OC)c2)n1 | 15% | -1% | 6% | 14% | -3% | 23% | nt | nt | nt | nt
Nc1cc2[nH]c(=O)c3ccccc3c2cc1[N+](=O)[O-] | 11µM* | -2% | ? | -27% | -10% | 23µM* | ? | ? | ? | 71%
Cc1ccc(NC(=O)Cc2ccccc2F)cc1S(=O)(=O)N1CCCCCC1 | 11µM* | 0% | ? | -24% | -30% | ? | 8.2µM* | ? | -23% | 16%
Cc1ccc2c(c1)N(C(=O)CCC(=O)N1CCOCC1)CC(C)O2 (stereo unspecified) | -5% | -14% | -5% | 0% | -1% | -1% | nt | nt | nt | nt
COc1ccccc1NC(=S)N=Nc1c(O)[nH]c2ccc(Br)cc12 | ? | 8% | 1.5µM* | -21% | 11% | 2.6µM* | ? | ? | 3.3µM* | -3%
Cc1c(NC(=O)c2cccnc2Cl)c(=O)n(-c2ccccc2)n1C | -6% | 15% | -10% | 20% | -7% | 33% | nt | nt | nt | nt
O=C(OCc1ccccc1)c1ccc(NCc2cc(O)ccc2O)cc1 | 10µM* | 9.2µM* | 3.7µM* | 5.8µM* | -66% | 4.6µM* | 5.2µM* | 16µM* | 2.1µM* | -10%
CCCCNc1c(-c2ccc(OC)c(SC(C)CC)c2)nc2ccc(Cl)cn12 (stereo unspecified) | 10µM* | 7% | 26µM* | -5% | -6% | 26µM* | ? | -19% | ? | -5%
N#C/C(=N\Nc1ccc(Cl)cc1)C(=O)c1ccsc1 | ? | ? | 23µM* | ? | -27% | 16µM* | 8.2µM* | 7.3µM* | 21µM* | 15%
CC(=O)Nc1ccc(NC2=C/C(=N/S(=O)(=O)c3cccs3)c3ccccc3C2=O)cc1 | 5µM* | 16µM* | 10µM* | 9.2µM* | 6.3µM* | 13µM* | 2.6µM* | 3.3µM* | 9.2µM* | 5.2µM*
Cc1c[nH]c2ccccc12 | 7% | 17% | -15% | -1% | -6% | 6% | nt | nt | nt | nt
Oc1ccc(Br)cc1C=Nc1ccc(Cl)cc1 | 0% | 0% | 19% | -6% | -32% | -7% | nt | nt | nt | nt
COc1ccc(Cl)cc1NS(=O)(=O)c1cccc(C(=O)NC2CC2)c1 | ? | -4% | -29% | -4% | -3% | -10% | nt | nt | nt | nt
Cc1ccc(NC(=O)c2nc[nH]c2C(=O)NCCCNC(=O)c2[nH]cnc2C(=O)Nc2ccc(C)cc2)cc1 | ? | 17% | ? | 15% | -2% | 16µM* | ? | ? | ? | ?
O=C(O)c1ccc(-n2ncc3c2/C(=C\c2cccc([N+](=O)[O-])c2)CC3)cc1 | -20% | 2% | ? | -3% | -21% | ? | nt | nt | nt | nt
O=C1OC2(c3ccccc31)c1ccccc1-c1ccccc12 | -16% | -26% | ? | ? | 2% | -13% | nt | nt | nt | nt
COc1ccc(-c2csc(Nc3cccc(C)n3)n2)cc1 | -8% | -19% | ? | -19% | -2% | ? | nt | nt | nt | nt
O=C(Nc1ccc([N+](=O)[O-])cc1)Nc1cnccn1 | ? | -13% | 16µM* | -8% | -51% | ? | ? | ? | ? | 13%

Source: PubChem
